Compounds with a hit are over-represented: about 8.1% of the library has one in this group of screens.
SW480 rereplic = DNA re-replication induction in SW480 cells | SW480 DNA re-replication, Hoechst DNA content imaging, 48 h | Potency, µM (series often up to 46.1 µM), inactives show at the highest dose re-replication activation, most hits filed as activators | 340,000 compounds, 1.8% hits | AID 624297; also: % of control where 0% means no effect; nearly all actives have a fitted effect of over 55% in size
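Readout is total intensity of Hoechst-stained nuclei, excited at 405 nm and collected at 500-530 nm. Compound treatment lasted 48 hr at 37 C in 5% CO2 before staining.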
KB-3-1 cytotox = kills parental KB-3-1 adenocarcinoma cells | KB-3-1 viability, CellTiter-Glo ATP luminescence, 72 h | 400,000 compounds, 1.4% hits | Potency, µM (doses to about 46.1 µM), actives largely listed as cytotoxic; also: % is scaled to controls: 0 for no effect and ±100 for the full control effect; nearly all actives have a fitted effect of over 60% in size
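Parental KB-3-1 viability, qHTS format: 72 h compound exposure, 37 °C; CellTiter-Glo; media-only wells and DMSO plates as controls; concentration-effect fits on corrected data.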
KB-V1 MDR tox = KB-V1 MDR subline cytotoxicity | KB-V1 MDR cells viability, CellTiter-Glo, 72 h | Potency, µM (top dose mostly 46.1 µM), actives largely listed as cytotoxic | 400,000 compounds, 3.4% hits; also: % is scaled to controls: 0 for no effect and ±100 for the full control effect; nearly all actives have a fitted effect of over 60% in size
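Following 72 h at 37 degrees C with compound, KB-V1 cell viability was read by CellTiter-Glo luminescence, medium being phenol-red-free DMEM plus 10% FBS; concentration-response parameters came from normalized, curve-fitted qHTS data.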
MCF10A rerep = induces DNA re-replication in MCF 10a normal breast cells | MCF 10A DNA re-replication, Hoechst nuclear intensity, 48 h | AID 624296 | 350,000 compounds, 2.9% hits | Potency, µM (doses to about 46.1 µM), inactives show at the highest dose activity, positive = re-replication, hits mostly activators; also: % of control where 0% means no effect; nearly all actives have a fitted effect of over 50% in size
ELG1 repair inh = inhibitors of ELG1-dependent DNA repair in HEK293T cells; HEK293T ELG1-luciferase reporter, luminescence, 16 h; DNA damage induced by 5-fluorouridine; Potency, µM (titrated, usually from 46.1 µM), for the others: at the top dose activity change, negative = inhibition, usual class: inhibitors; 330,000 compounds, 2.3% hits; also: % is scaled to controls: 0 for no effect and ±100 for the full control effect; nearly all actives have a fitted effect of over 55% in size
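DMSO vehicle served as the neutral condition. Each well held 2,000 cells given 5-fluorouridine plus compound; after 16 hr at 37 °C/5% CO2, ONE-Glo was added and luciferase measured 30 min later.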
ELG1 FLuc counter = luciferase inhibition in cell-free luciferin readout for ELG1 hits; shares compounds with ELG1 repair inh; cell-free firefly luciferase luminescence counter-screen, ViewLux; Potency, µM (doses to about 46.1 µM), inactives show top-dose activity change, negative = inhibition, actives largely listed as inhibitors; 350 compounds, 3% hits; AID 624247; also: % is scaled to controls: 0 for no effect and ±100 for the full control effect
ELG1 Luc conf = human ELG1 repair inhibition, luciferase-tagged ELG1 confirmation. AID 624248. 670 compounds, 68% hits. shares compounds with ELG1 repair inh. HEK293T ELG1-luciferase levels, luminescence; cells co-treated with 5-fluorouridine. Potency, µM (titrated, usually from 46.1 µM), without a hit: at the top dose activity change, negative = inhibition, most hits filed as inhibitors; also: % is scaled to controls: 0 for no effect and ±100 for the full control effect; nearly all actives have a fitted effect of over 55% in size
ELG1 MMS Luc = MMS-stimulated human ELG1 repair inhibition, confirmed; 670 compounds, 53% hits; HEK293T luciferase-tagged ELG1 level, MMS stimulated; Potency, µM (series often up to 46.1 µM), without a hit: at the top dose activity change, negative = inhibition, hits mostly inhibitors; shares compounds with ELG1 repair inh; also: % is scaled to controls: 0 for no effect and ±100 for the full control effect; nearly all actives have a fitted effect of over 60% in size
ELG1 5FU viab = confirmation of ELG1 repair inhibitors: viability with 5FU; shares compounds with ELG1 repair inh; Potency, µM (series often up to 46.1 µM), for the others: at the top dose activity change, negative = viability loss, usual class: cytotoxic; cell viability with 5-FU, ELG1-dependent repair; 670 tested, under 10 active; AID 624250;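 also: ELG1-luc HEK293T cells cotreated with 5-fluorouridine at 10 µM final; viability measured 16 h after compound addition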
ELG1 MMS cell = confirmation of ELG1 repair inhibitors: viability with MMS | shares compounds with ELG1 repair inh | Cell viability with MMS, ELG1-dependent DNA repair | Potency, µM (doses to about 46.1 µM), for inactives: at the highest dose activity change, negative = viability loss, hits mostly cytotoxic | 670 compounds, 33% hits | AID 624251;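 also: ELG1-luc HEK293T cells co-treated with 10 µM MMS; viability read 16 h after compound addition; % is scaled to controls: 0 for no effect and ±100 for the full control effect; nearly all actives have a fitted effect of over 60% in size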
ELG1 unstim viab = counter-screen for ELG1 repair inhibitors: unstimulated cell viability; 900 compounds, 8% hits; cell viability counter-screen, unstimulated, luminescence; Potency, µM (doses to about 45.9 µM), without a hit: at the highest dose activity change, negative = loss of viability, usual class: cytotoxic; shares compounds with ELG1 repair inh;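 also: compound exposure lasted 16 hours before reading; % is scaled to controls: 0 for no effect and ±100 for the full control effect; nearly all actives have a fitted effect of over 55% in size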
FLuc enzyme = counter-screen for ELG1 repair inhibitors: firefly luciferase inhibition; purified firefly luciferase, luminescence counter-screen; 350 compounds, 10% hits; AID 624253; shares compounds with ELG1 repair inh; Potency, µM (series often up to 57.5 µM), for inactives: at the highest dose activity, negative = inhibition, actives largely listed as inhibitors; also: % is scaled to controls: 0 for no effect and ±100 for the full control effect
An asterisk follows results filed as active; i = inactive; ? = inconclusive; nt = no result given; [ ] = dose if it differs, or a comment. Calls follow the shape of the dose curve; as a rule, active = well fitted curve in the direction sought with a large enough effect; inconclusive = small, poorly fitted or top-dose-only effect, or another doubt; inactive = no such curve, though single readings can be large; an effect the other way counts as inactive or inconclusive. Potency is read from the fitted curve at half-maximal effect.

SMILES	SW480 rereplic	KB-3-1 cytotox	KB-V1 MDR tox	MCF10A rerep	ELG1 repair inh	ELG1 Luc conf	ELG1 MMS Luc	ELG1 5FU viab	ELG1 MMS cell	ELG1 unstim viab	others
O=C(Nc1ccc(N2CCN(C(=O)c3ccccc3)CC2)cc1)c1cccs1	-1%	i	?	5%	?	nt	nt	nt	nt	nt
O=C(Nc1ccc(N2CCN(Cc3ccccc3F)CC2)cc1)c1ccc([N+](=O)[O-])o1	?	?	15µM*	2.1µM*	2.6µM*	4µM*	4.4µM*	7%	6.3µM*	-18%
Cc1ccc(-c2[nH]ncc2/C=N/n2c(COc3ccccc3)nc3ccccc3c2=O)cc1	?	?	?	18µM*	5.2µM*	3.2µM*	20µM*	?	28µM*	16µM*	ELG1 FLuc counter=-11%;FLuc enzyme=?
Cc1ccc(-c2nc3ccccc3n3nnnc23)cc1	2%	i	?	7%	?	nt	nt	nt	nt	3%	ELG1 FLuc counter=59%;FLuc enzyme=?
Cc1cc(NC(=O)Cc2ccccc2)c2ccccc2n1	-27%	i	i	?	?	?	2µM*	1%	2.5µM*	?
CCCCc1ccc(S(=O)(=O)NC2CCS(=O)(=O)C2)cc1 (configuration not stated)	-6%	i	i	15%	3.7µM*	1%	11µM*	-7%	11µM*	-18%
CCc1cccc(C)c1NC(=O)C1CCCN1S(=O)(=O)c1cccc2nsnc12 (configuration not stated)	nt	i	i	nt	nt	nt	nt	nt	nt	nt
COC(=O)c1[nH]c2ccc(C)cc2c1NC(=O)CN1CCN(c2ccccc2)CC1	8%	?	?	18%	18µM*	13µM*	18µM*	?	?	25µM*	ELG1 FLuc counter=?;FLuc enzyme=1%
CSc1ncnc2c1ncn2C1OC(CO)C(O)C1O (configuration not stated)	nt	nt	nt	nt	nt	0.04µM*	2µM*	?	?	0.56µM*	ELG1 FLuc counter=4%;FLuc enzyme=-1%
COc1ccc(-c2noc(CCCCC(=O)N3CCN(c4cc(C)ccc4C)CC3)n2)cc1	-12%	?	?	16%	?	?	1.3µM*	-4%	1.1µM*	14µM*
Nc1ncnc2c1c(I)cn2C1OC(CO)C(O)C1O (configuration not stated)	nt	nt	nt	nt	nt	0.4µM*	1µM*	18%	?	-8%	ELG1 FLuc counter=?;FLuc enzyme=5%
CCCCCCN1C[C@H](n2cc(COC(=O)c3ccccc3)nn2)[C@@H](O)C[C@@H]1c1ccc(OC)cc1	nt	i	i	nt	nt	nt	nt	nt	nt	nt
CC(C)Cn1c(N)c(C(=O)COC(=O)c2ccc(O)cc2O)c(=O)n(C)c1=O	?	i	i	?	?	nt	nt	nt	nt	nt
CC(=O)Nc1cccc(-c2cnc(N)c(C(=O)c3cccnc3)n2)c1	25%	?	i	?	0.46µM*	0.79µM*	2.8µM*	4%	?	?	ELG1 FLuc counter=?;FLuc enzyme=1%
Cc1ccccc1OCc1nc2ccccc2c(=O)n1/N=C/c1cn[nH]c1-c1ccccc1	?	?	13µM*	?	4.6µM*	7.1µM*	14µM*	?	?	?	ELG1 FLuc counter=-7%;FLuc enzyme=-18%
OCCC1CN(Cc2cccc3nccnc23)CCN1Cc1ccc(F)cc1 (configuration not stated)	-33%	i	?	3%	-27%	nt	nt	nt	nt	nt
COc1ccccc1-c1cc(C(F)(F)F)nc(S(=O)(=O)CCCC(=O)Nc2ccc(F)c(Cl)c2)n1	nt	i	?	nt	nt	nt	nt	nt	nt	nt
O=S(=O)(/N=C(/Nc1ccccn1)c1ccccc1)c1ccc(F)cc1	-8%	i	?	1%	?	nt	nt	nt	nt	nt
CN(C)S(=O)(=O)c1ccc(NC(=O)c2cc(-c3cccs3)nc3ccccc23)cc1	-2%	i	?	?	3.7µM*	?	?	3%	-12%	?
COC(=O)C(c1ccccc1Cl)N1CCc2sccc2C1 (configuration not stated)	5%	nt	nt	11%	nt	nt	nt	nt	nt	nt
CC(C)c1cc(CNC(=O)c2cc(COc3cncc(Cl)c3)on2)on1	0%	i	i	0%	?	nt	nt	nt	nt	nt
COc1cc(C2C(C#N)=C(N)Oc3c2ccc2ccccc32)ccc1OCC(=O)Nc1ccc(C)cc1 (configuration not stated)	9%	?	?	?	?	nt	nt	nt	nt	nt
OC(c1cccc(Cl)c1)c1ncc(-c2ccc(C(F)(F)F)cc2)[nH]1 (configuration not stated)	nt	i	i	nt	nt	nt	nt	nt	nt	nt
CC(C)c1nc2sc3c(NCc4ccco4)ncnc3c2c2c1COC(C)(C)C2	17%	i	i	?	?	11µM*	13%	?	-2%	?	ELG1 FLuc counter=21%;FLuc enzyme=-3%

Screens deposited in PubChem by National Center for Advancing Translational Sciences (NCATS).
